For test [1], the target named is Cell division control protein 42 homolog (Homo sapiens) (UniProt P60953). The test can be described thus: activated mutant Cdc42 GTP-binding inhibitors, dose response, biochemical, multiplex bead flow cytometry, Bodipy-FL-GTP (AID 1333;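 active = fitted half-maximal concentration within the tested dose range, moderate curve steepness, a statistically real signal drop, and little compound fluorescence or tag-binding interference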).
For test [2] the target is unchanged. The test can be described thus: wildtype Cdc42 GTP-binding inhibitors, dose response, biochemical, multiplex bead flow cytometry, Bodipy-FL-GTP (AID 1334;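 active = fitted half-maximal concentration within the tested range, moderate curve steepness, significant signal drop, and little compound fluorescence or bead-linkage interference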). Conditions: bead-based flow cytometry, Bodipy-FL-GTP binding to GST-Cdc42; at 100 µM (top of the series) unless noted.
Test [3] addresses GTPase HRas (Homo sapiens) (UniProt P01112). The test can be described thus: inhibitors of GTP binding to wildtype Ras, dose response, biochemical, multiplex bead flow cytometry (AID 1335;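 active = fitted half-maximal concentration within 10 nM to 100 µM, steepness 0.5 to 2, significant signal drop, low assay interference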). Conditions: bead-based flow cytometry, Bodipy-GTP binding to GST-Ras; at 100 µM (top of the series) unless noted.
Test [4] concerns Ras-related protein Rab-7a (dog), GTP binding. Nature of the test: Rab7 GTP binding inhibitors, potency, dose response, biochemical, wildtype, multiplex bead flow cytometry (AID 1336; call rule not given here).
The target of test [5] is Ras-related C3 botulinum toxin substrate 1 (Homo sapiens) (UniProt P63000). Nature of the test: wildtype Rac1 GTP binding inhibitors, dose response, biochemical, multiplex bead flow cytometry (AID 1340). Conditions: GST-Rac1 beads, Bodipy-FL-GTP binding; at 100 µM (top of the series) unless noted.
Test [6] has as its target GTPase HRas (Homo sapiens) (UniProt P01112). The test can be described thus: activated Ras mutant GTP binding inhibitors, dose response, biochemical, multiplex bead flow cytometry (AID 1341;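 active = dose-response curve with midpoint inside the tested range, moderate steepness, significant amplitude and little compound fluorescence or bead-attachment interference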;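 note: GST-tagged constitutively activated Ras mutant immobilized on beads and multiplexed with other GTPases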).

For some of these results: Potency and affinity values are given separately. Active and inactive are the calls of the source.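 Rule for the calls, unless noted: active = dose curve with midpoint inside tested range, moderate steepness, plateau gap beyond fit error, low compound glow and bead-link interference; inactive = the rest.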

From PubChem BioAssay come the findings set out here.

GTPase HRas (Homo sapiens), sequence (P01112 whole entry, looked up): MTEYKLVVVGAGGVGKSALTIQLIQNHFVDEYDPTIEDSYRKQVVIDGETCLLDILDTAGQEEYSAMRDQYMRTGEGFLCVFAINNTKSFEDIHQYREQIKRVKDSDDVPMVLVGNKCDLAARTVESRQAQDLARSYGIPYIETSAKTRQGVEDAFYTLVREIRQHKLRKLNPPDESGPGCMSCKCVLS
Cell division control protein 42 homolog (Homo sapiens), sequence (P60953 whole entry, looked up): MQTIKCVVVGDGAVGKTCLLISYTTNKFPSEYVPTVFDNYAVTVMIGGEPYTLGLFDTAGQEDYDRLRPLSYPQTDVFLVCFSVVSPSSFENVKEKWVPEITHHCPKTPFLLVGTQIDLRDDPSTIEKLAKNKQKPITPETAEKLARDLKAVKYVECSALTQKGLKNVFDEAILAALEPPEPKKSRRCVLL

For `CC(C)Cc1csc(NC(=O)c2ccccc2Cl)c1C(=O)O`, the result in test [1] and in test [4] was inactive. Besides, the fluorescence, percent of control (lower = inhibition) in test [2] stood at 29.8%. Further, the GTP binding, percent of control in test [3] stood at 74.3%. The same compound came in with a GTP binding signal, raw median fluorescence (lower = inhibition) (MCF (arbitrary fluorescence units)) in test [5] of 214.

As for `COc1cccc(NC(=O)CSc2nc3c([nH]c4ccccc43)c(=O)n2C)c1`, the call in test [1], in test [4] and in test [6] was inactive. Moreover, in test [2], the fluorescence, percent of control (lower = inhibition) came to 42.8%. The GTP binding, percent of control in test [3] is 92.1%. For the same compound, in test [5], the GTP binding signal, raw median fluorescence (lower = inhibition) (MCF (arbitrary fluorescence units)) came out at 293.

Take `COc1ccc(C(=O)c2c(O)cc(-c3ccc(OC)cc3)oc2=O)cc1`: the outcome in test [1] and in test [4] was inactive. In test [2], this compound came in with a fluorescence, percent of control (lower = inhibition) of 52.9%. For the same compound, the GTP binding, percent of control in test [3] turned out to be 70.9%. In addition, in test [5], the GTP binding signal, raw median fluorescence (lower = inhibition) (MCF (arbitrary fluorescence units)) amounted to 249.

For the compound `CCCCCCCCCCCC(=O)c1c(O)cccc1O`, the compound was called inactive in test [1], in test [4] and in test [6]. The same compound returned a fluorescence, percent of control (lower = inhibition) in test [2] of 28.4%. The GTP binding, percent of control in test [3] was determined as 79.8%. The same compound had a GTP binding signal, raw median fluorescence (lower = inhibition) (MCF (arbitrary fluorescence units)) in test [5] of 241.

On to `COc1ccc(NC(=O)c2cc3nc(-c4ccccc4)cc(C)n3n2)cc1OC`, for which the compound was called inactive in test [1], in test [4] and in test [6]. This compound also registered a fluorescence, percent of control (lower = inhibition) in test [2] of 33.2%. The GTP binding, percent of control in test [3] came to 76.8%. Besides, the GTP binding signal, raw median fluorescence (lower = inhibition) (MCF (arbitrary fluorescence units)) in test [5] turned out to be 218.

`O=c1c2ccc([N+](=O)[O-])cc2ncn1Cc1ccccc1C(F)(F)F`: the compound was classed as inactive in test [1], in test [4] and in test [6]. The compound also had a fluorescence, percent of control (lower = inhibition) in test [2] of 34.8%. Besides, the GTP binding, percent of control in test [3] was 72.7%. Besides, in test [5], the GTP binding signal, raw median fluorescence (lower = inhibition) (MCF (arbitrary fluorescence units)) was 141.

As for `O=C(Nc1c(F)cccc1F)c1cnc(N2CCN(c3ccccn3)CC2)c2ccccc12`, the compound was classed as inactive in test [1], in test [4] and in test [6]. Besides, the fluorescence, percent of control (lower = inhibition) in test [2] came to 97%. Also, the GTP binding, percent of control in test [3] was 199%. Further, the GTP binding signal, raw median fluorescence (lower = inhibition) (MCF (arbitrary fluorescence units)) in test [5] was 217.

For the compound `CCOC(=O)c1sc(NC(=O)CSc2nnc(Cc3ccccc3)o2)c(C#N)c1C`, the result in test [1], in test [4] and in test [6] was inactive. In test [2], the fluorescence, percent of control (lower = inhibition) turned out to be 36.5%. Also, the GTP binding, percent of control in test [3] was determined as 56.1%. Besides, the GTP binding signal, raw median fluorescence (lower = inhibition) (MCF (arbitrary fluorescence units)) in test [5] came to 118.

`Cc1cc2nc3c(=O)n(C4CCCCC4)c(=O)[nH]c3nc2cc1N`: the call in test [1], in test [4] and in test [6] was inactive. Also, the fluorescence, percent of control (lower = inhibition) in test [2] amounted to 42.7%. The GTP binding, percent of control in test [3] is 53.2%. Further, the GTP binding signal, raw median fluorescence (lower = inhibition) (MCF (arbitrary fluorescence units)) in test [5] turned out to be 146.

Regarding `Cc1c(C(=O)N2CCc3ccccc3C2)oc2ccc(S(=O)(=O)N3CCCCCC3)cc12`, the result in test [1], in test [4] and in test [6] was inactive. In addition, the fluorescence, percent of control (lower = inhibition) in test [2] turned out to be 56.2%. The GTP binding, percent of control in test [3] is 76%. Moreover, the GTP binding signal, raw median fluorescence (lower = inhibition) (MCF (arbitrary fluorescence units)) in test [5] was found to be 274.

Regarding `Cc1cc(C)n2nc(C(=O)Nc3ccc(S(=O)(=O)N4CCCC4)cc3)nc2n1`, the result in test [1], in test [4] and in test [6] was inactive. This compound also came in with a fluorescence, percent of control (lower = inhibition) in test [2] of 37%. This compound also gave a GTP binding, percent of control in test [3] of 82.5%. Also, the GTP binding signal, raw median fluorescence (lower = inhibition) (MCF (arbitrary fluorescence units)) in test [5] was 257.

Regarding `COc1cc(/C=N/Nc2ncnc3sc4c(c23)CCC4)ccc1O`, the result in test [1], in test [4] and in test [6] was inactive. This compound also had a fluorescence, percent of control (lower = inhibition) in test [2] of 33.9%. Moreover, the GTP binding, percent of control in test [3] was determined as 48.1%. Besides, the GTP binding signal, raw median fluorescence (lower = inhibition) (MCF (arbitrary fluorescence units)) in test [5] is 126.

For the compound `CCCCOc1cccc(C#CC(=O)c2ccc([N+](=O)[O-])cc2)c1`, the call in test [1], in test [4] and in test [6] was inactive. The compound also showed a fluorescence, percent of control (lower = inhibition) in test [2] of 59.2%. The same compound returned a GTP binding, percent of control in test [3] of 182%. The same compound had a GTP binding signal, raw median fluorescence (lower = inhibition) (MCF (arbitrary fluorescence units)) in test [5] of 128.

In the case of `Cc1ccc(C2=NN(S(=O)(=O)c3ccccc3)C(c3ccccc3O)C2)cc1` (configuration not stated), the compound was called inactive in test [1], in test [4] and in test [6]. The fluorescence, percent of control (lower = inhibition) in test [2] was found to be 50.2%. Moreover, the GTP binding, percent of control in test [3] was 104%. The compound further returned a GTP binding signal, raw median fluorescence (lower = inhibition) (MCF (arbitrary fluorescence units)) in test [5] of 158.
